# Screening data from PubChem BioAssay.
# Compounds with a hit are over-represented: about 6% of the library has one in this group of screens.
# D3 antag – D3 dopamine receptor (human) antagonism. max response, negative = inhibition, %. 360,000 tested, 2.5% active. D3R cells, DiscoveRx beta-arrestin luminescence, antagonist mode; hits give low values. AID 652054; in the data active = max response below about -50%; inconclusive = no clear call, values can overlap the other calls
#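 Cells plated overnight at 1500 cells/well, then exposed to library compounds with dopamine controls for 90 minutes at 37 degrees C. DiscoveRx reagent added for 30–60 minutes at room temperature; luminescence read, quantitative HTS format.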
# D1 PAM – enhances dopamine response at the human D1 receptor. P21728. HEK293 TREx D1 cells, calcium flux, dopamine EC20 potentiation. potentiation, % at 10 µM. 360,000 tested, 0.036% active; in the data active = potentiation above about 30%
# Target sequence (P21728 whole entry, looked up): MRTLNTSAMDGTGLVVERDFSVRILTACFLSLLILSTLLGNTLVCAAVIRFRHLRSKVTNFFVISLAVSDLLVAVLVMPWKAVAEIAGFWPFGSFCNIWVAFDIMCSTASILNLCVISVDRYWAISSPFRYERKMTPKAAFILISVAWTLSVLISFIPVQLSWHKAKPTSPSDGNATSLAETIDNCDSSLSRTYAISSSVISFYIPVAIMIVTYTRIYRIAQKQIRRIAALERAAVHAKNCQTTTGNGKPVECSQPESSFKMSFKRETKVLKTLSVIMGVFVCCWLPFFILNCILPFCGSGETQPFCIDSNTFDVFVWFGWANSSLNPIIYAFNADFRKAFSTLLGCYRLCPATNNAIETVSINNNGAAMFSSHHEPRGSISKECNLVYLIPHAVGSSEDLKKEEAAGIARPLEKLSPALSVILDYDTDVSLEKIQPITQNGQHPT
# D1 antag – blocks dopamine activation of the human D1 receptor; 360,000 tested, 3.2% active; activity change, negative = inhibition, % at 10 µM; P21728; HEK293 TREx D1 cells, calcium flux, dopamine EC80; hits give low values; in the data active = activity change below about -30%
#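 Tetracycline-induced HEK293 Trex D1 cells, force-coupled to calcium, dye-loaded; compounds added and read 180 s, then EC80 dopamine added and calcium flux tracked kinetically another 180 s.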
# D1 agonist – agonists of human D1 dopamine receptor; activation, % at 2 µM; HEK293 T-REx D1 cells, calcium flux, agonist mode; P21728; 360,000 tested, 1% active; in the data active = activation above about 30%
#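 Inducible HEK293 T-REx D1 cells, force-coupled to calcium signalling, were plated at 4000 cells/well with tetracycline and held overnight at 30 C. After no-wash calcium dye loading, compound-evoked calcium rise over 180 s flagged agonists.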
# D3 ag – activates the human D3 dopamine receptor. P35462. 410,000 tested, 0.58% active. AID 652048. D3R DiscoveRx beta-arrestin cells, luminescence, 90 min. max activation, %; in the data active = max activation above about 30%
#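 Cells at 1500/well, incubated overnight, then treated with pinned compounds (dopamine as control) for 90 min at 37 degrees C. DiscoveRx reagent added for 30 - 60 minutes at room temperature; luminescence read.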
# Hits are given with their value; n = inactive; u = inconclusive; x = not tested or not shown; ! = a repeat was not active.
SMILES,D3 antag,D1 PAM,D1 antag,D1 agonist,D3 ag
CC1CCN(CC#CCOc2ccc(Cl)cc2)CC1,-104.8,n,n,n,n
Cc1ccc(OCC(=O)N2CCN(Cc3ccc4c(c3)OCO4)CC2)cc1C,n,n,n,n,n
COCCOCCO,x,x,x,x,n
O=C(N[C@@H]1N=C(c2ccccc2F)c2cccc3c2N(CC3)C1=O)c1cc2ccccc2[nH]1,x,x,x,x,n
N#Cc1c(/N=C/C2C(=O)NC(=S)NC2=O)sc2c1CCCC2,n,n,n,n,32
Cc1ccsc1C(=O)C1CCCN(Cc2cccc(-n3cccn3)c2)C1 (stereo not drawn),-80,n,n,n,n
O=C(COc1ccc(Br)cc1)N1CCN(Cc2ccc3c(c2)OCO3)CC1,n,n,-34,n,n
Fc1ccccc1N1CCN(Cc2c(F)cccc2F)CC1,u,n,n,n,n
C=C1C2C[C@H](O)C(C)(C)[C@@]2(O)[C@H](O)C[C@]23C[C@@](C)(O)[C@H](CC[C@H]12)[C@H]3OC(C)=O (stereo partly drawn),n,n,-34,n,n
C=CCn1c(O)c(N=Nc2c(C)n(C)n(-c3ccccc3)c2=O)c(=O)[nH]c1=S,-57.2,n,n,n,n
OC[C@@H](O)[C@H]1O[C@@H]2O[C@H](C(Cl)(Cl)Cl)O[C@@H]2[C@H]1O,x,x,x,x,n
CN1C(=S)CN=C(c2ccccc2)c2cc(Cl)ccc21,x,x,x,x,n
CCCCCc1nc2ccccc2c(=O)n1-c1ccc(Cl)cc1[N+](=O)[O-],n,n,-44,n,n
Cc1ccsc1C(=O)C1CCCN(Cc2cc3ccccc3o2)C1 (stereo not drawn),u,n,n,n,n
CCC1(CC)C(=O)NC(=O)N(C)C1=O,x,x,x,x,n
Cc1ccccc1N1CCN(Cc2ccc3c(c2)OCO3)CC1,-76,n,n,n,n
Cc1sc2ccccc2c1CC1=NCCN1,n,n,-47,n,n
O=[N+]([O-])c1cc(F)c(N2CCCC2)cc1Br,n,n,n,n,n
O=S(=O)(O)C(F)(F)C(F)(F)C(F)(F)C(F)(F)C(F)(F)C(F)(F)C(F)(F)C(F)(F)F,x,x,x,x,n
ClC1=CCC2CN(CCN3CCCCC3)CC2C1 (stereo not drawn),-52.2,n,n,n,n
CCOc1ccc(CN(CCc2ccc3c(c2)OCO3)Cc2cccc(Br)c2)cc1,x,n,n,n,n
Cc1cccc(CSc2nc3c(cc2C#N)CN(C)CC3)c1,n,n,n,n,n
CC1OC(C[N+](C)(C)C)CC1O (stereo not drawn),n,n,n,n,n
CCN1CCN(c2cc(N3CCCC3)c(F)cc2[N+](=O)[O-])CC1,-69,n,n,n,n
COc1ccc(NC(=O)CN2C3CCC2CC(O)(c2cccnc2)C3)cc1OC (stereo not drawn),n,n,n,n,n
SMILES,D3 antag,D1 PAM,D1 antag,D1 agonist,D3 ag
CN1CCc2cc(O)cc3c2[C@H]1Cc1ccc(O)c(O)c1-3,-84,x,x,x,n
OC(CNC1CCCCCCC1)c1ccccc1 (stereo not drawn),x,n,n,n,x
NC(=O)c1ccc(OCCC(O)N2CC=C(c3ccc(F)cc3)CC2)cc1 (stereo not drawn),-57.3,n,n,n,n
CC(C)Sc1nnc([C@@H](N)Cc2ccccc2)o1,n,n,n,75,n
ClC(Cl)(Cl)Cl,x,x,x,x,n
Cc1cccc(NP(=O)(Oc2ccccc2F)Oc2ccccc2F)c1,n,n,n,n,n
Clc1ccc(COC(Cn2ccnc2)c2ccc(Cl)cc2Cl)c(Cl)c1 (stereo not drawn),n,n,-47.9,n,46.6!
O=C(OCC(=O)c1ccc([N+](=O)[O-])cc1)/C(=C/c1ccc(Cl)cc1)NC(=O)c1ccccc1,n,n,-34,n,n
C[C@H]1CNCCc2ccc(Cl)cc21,x,x,x,x,n
CC(NCc1ccc(Cl)cc1Cl)C(O)c1ccccc1 (stereo not drawn),-56,n,n,n,n
COC(=O)C1=C(c2cccc(C#N)c2)C[C@@H]2CC[C@H]1N2C(=O)NC1Cc2ccccc2C1,n,n,-41.0,n,n
CC(C)C(=O)c1cn(Cc2ccccc2C#N)c2ccccc12,n,n,n,n,n
CN(C)[C@H](Cc1ccccc1)c1ccccc1,x,x,x,x,n
Cc1ccsc1C(=O)C1CCCN(Cc2ccc(-n3cccn3)cc2)C1 (stereo not drawn),-63,n,n,n,n
CCCN1CCc2cc(O)cc3c2[C@H]1Cc1ccc(O)c(O)c1-3,u,x,x,x,n
Cc1ccc(CN2CCCC(C(=O)c3sccc3C)C2)o1 (stereo not drawn),-52,n,n,n,n
